CDK5 p35 inh = inhibitors of human CDK5/p35 kinase. inhibition, % at 10 µM. Recombinant CDK5/p35, ADP-Glo luminescence, 60 min. actives 0.01% (n = 330,000). AID 488839. Q00535+Q15078;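 active = highest replicate inhibition of at least 50% and at least 75% of replicates reaching 50%; inconclusive = only one of the two criteria met; inactive = both criteria failed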
Target sequence (Q00535 whole entry, looked up): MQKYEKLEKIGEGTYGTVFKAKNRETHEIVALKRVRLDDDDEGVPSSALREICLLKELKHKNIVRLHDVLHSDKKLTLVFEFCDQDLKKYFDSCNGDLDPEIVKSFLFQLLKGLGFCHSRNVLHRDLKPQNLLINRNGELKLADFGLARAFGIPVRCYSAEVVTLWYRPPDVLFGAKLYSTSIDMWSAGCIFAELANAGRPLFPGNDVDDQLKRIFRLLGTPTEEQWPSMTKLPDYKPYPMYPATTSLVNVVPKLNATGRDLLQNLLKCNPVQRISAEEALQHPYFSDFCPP
Target sequence (Q15078 whole entry, looked up): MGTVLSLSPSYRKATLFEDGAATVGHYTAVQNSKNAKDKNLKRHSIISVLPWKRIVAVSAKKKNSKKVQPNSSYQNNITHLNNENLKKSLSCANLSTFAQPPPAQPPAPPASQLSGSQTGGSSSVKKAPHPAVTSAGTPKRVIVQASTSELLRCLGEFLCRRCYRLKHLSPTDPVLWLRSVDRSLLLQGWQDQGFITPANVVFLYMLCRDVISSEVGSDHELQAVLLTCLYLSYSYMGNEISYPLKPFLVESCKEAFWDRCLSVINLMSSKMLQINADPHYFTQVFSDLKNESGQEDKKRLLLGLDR
esBAF inh = SWI/SNF esBAF complex inhibition. AID 602393. reporter increase, % at 12.5 µM. actives 2% (n = 350,000). mouse ES cells, Bmi1-luciferase knock-in reporter, 24 h; 100% = twice the neutral-well signal; in the data active = activation above about 40%; inconclusive = no clear call, values can overlap the other calls;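 note: a rise in the Bmi1 reporter signal indicates esBAF inhibition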
Dyrk1A ADPGlo = inhibitors of rat Dyrk1A kinase | Q63470 | inhibition, % at 12.5 µM | ADP-Glo luminescence, NFATc1 peptide | actives 0.43% (n = 310,000); in the data active = inhibition above about 50%
dFosB activator = activators of mouse delta FosB homodimer; actives 0.99% (n = 340,000); activation, % at 25 µM; purified delta FosB, TAMRA-CDK5 oligo fluorescence polarization; percent of positive-control signal above neutral wells;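 active = mean activation above about 17%, with every replicate also reaching it, limit read from the data, passing the limit was not always enough; inconclusive = only one of the two conditions met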
SMARCA2 act = SMARCA2 function activation, primary screen. MG213 cells, MMTV-luciferase reporter, dexamethasone, overnight. activation, % at 9.1 µM. actives 1% (n = 370,000). AID 652017; in the data active = activation above about 7.8%
Rtt109 HAT inh = C. albicans Rtt109 histone acetyltransferase inhibition | purified Rtt109/Vps75, ThioGlo CoA-SH fluorescence, 4 h | actives 0.16% (n = 330,000) | inhibition, % at 34.9 µM;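 active = inhibition of at least 50% in every replicate; inconclusive = best replicate reaches 50% inhibition but some replicates fall short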
Ring1 derepress = confirmation of esBAF inhibitors: Ring1 de-repression in mouse ESCs | shares compounds with esBAF inh | mouse ESC E14, Ring1 mRNA RT-qPCR fold change | fold change at 33 µM | 550 tested, under 10 active | AID 743176;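 active = Ring1 gene expression raised more than 2-fold over untreated cells in both replicates at either tested dose; inconclusive = only one replicate above 2-fold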;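 note: Ring1 transcript normalised to actin housekeeping signal by TaqMan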
Fgf4 repress = represses Fgf4 in mouse ESCs, confirming esBAF inhibition. mouse ESC E14, Fgf4 mRNA qPCR fold change; stronger effect = lower value. Fgf4 expression fold change at 33 µM. actives 4% (n = 550). shares compounds with esBAF inh. AID 743177;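 active = Fgf4 expression under 0.8 fold of control in both repeat measurements at one or both tested doses; inconclusive = under 0.8 fold in just a single repeat measurement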;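 note: Fgf4 transcript normalised to actin in duplex TaqMan qPCR; cells exposed to compound for 24 h before lysis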
esBAF Bmi1 qPCR = confirmation of esBAF inhibitors: Bmi1 de-repression in mouse ESCs; fold change at 33 µM; shares compounds with esBAF inh; mouse ESE14 ES cells, Bmi1 mRNA qPCR fold; stronger effect = higher value; 550 tested, under 10 active;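 active = Bmi1 expression fold change above 6 at either tested concentration, seen in replicate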;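 note: higher fold means more Bmi1 de-repression and stronger esBAF inhibition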
A549 cytotox = kills or reduces viability of A549 cells; shares compounds with esBAF inh; A549 cytotoxicity, plate reader; cell viability change % (negative = cytotoxic), % at 25 µM, hits read low; 550 tested, under 10 active; call rule not given here
HepG2 tox SP = cytotoxicity in HepG2 cells; shares compounds with esBAF inh; activity change, negative = inhibition, % at 25 µM; actives 4% (n = 550); plate reader; stronger effect = lower value; in the data active = activity change below about -50%
HEK293 tox SP = kills or reduces viability of HEK293 cells | shares compounds with esBAF inh | HEK293 cytotoxicity, plate reader | activity change, negative = inhibition, % at 25 µM, hits read low | actives 3% (n = 550); in the data active = activity change below about -38%, passing the limit was not always enough
Hits are given with their value; 0 = inactive; ? = inconclusive; - = no result shown. An excerpt weighted towards active compounds, which were near 3.2% of everything screened.

SMILES	CDK5 p35 inh	esBAF inh	Dyrk1A ADPGlo	dFosB activator	SMARCA2 act	Rtt109 HAT inh	Ring1 derepress	Fgf4 repress	esBAF Bmi1 qPCR	A549 cytotox	HepG2 tox SP	HEK293 tox SP
COc1cc(CNc2ccc(N3CCN(C(C)=O)CC3)cc2)ccc1OCc1ccc(F)cc1	0	57.9	0	0	0	0	2.17	0	0	0	0	0
COc1ccc(-c2nnn(Cc3ccccc3)n2)cc1	0	79	0	0	0	0	0	0	0	0	0	0
COc1ccc(-c2cn3c(C)c(C(=O)NC(C)(C)C)sc3n2)cc1	0	72.3	0	0	0	0	0	0	0	0	0	0
CC(=O)N(/N=C1\Sc2ccccc2C1=O)c1ccccc1	0	81	0	0	0	0	0	-	0	0	0	0
CCOc1c2ccc(C(=O)N[C@H](C)C3CCCCC3)cc2nn1CCOC	0	0	0	0	0	0	-	-	-	-	-	-
COc1ccc(NC(=O)O/N=C/c2ccccc2)cc1	0	52.9	0	16.4	0	0	0	?	0	0	0	0
Cc1ccc2c(COC(=O)C34CC5CC(CC(C5)C3)C4)cc(=O)oc2c1	0	96	0	0	0	0	0	0	0	0	0	0
O=c1c2[nH]c3cccc(Cl)c3c2ncn1CCN1CCCCC1	0	0	0	0	0	0	-	-	-	-	-	-
COc1ccc(CNC(=O)Nc2cccc(C)c2)cc1	0	67	0	0	0	0	0	0	0	0	0	0
O=C(OC1CCCCC1)c1ccc(NC(=O)C2CCCCC2)cc1	0	-	0	0	0	0	-	-	-	-	-	-
Cc1csc(NC(=O)CSc2ccc(-c3ccccn3)nn2)n1	0	0	0	0	0	0	-	-	-	-	-	-
Nc1nnc2cc(Cl)ccc2n1	0	0	0	0	0	0	-	-	-	-	-	-
C[C@@H]1CN([C@H](C)CO)C(=O)Cc2cc(NC(=O)CCC(F)(F)F)ccc2O[C@H]1CN(C)C(=O)Nc1ccc2c(c1)OCO2	-	0	-	-	-	-	-	-	-	-	-	-
O=C(Cc1ccccn1)N[C@H]1CC[C@H](CCn2cc(-c3cccnc3)nn2)O[C@@H]1CO	-	0	-	-	-	-	-	-	-	-	-	-
C[C@@H]1CN([C@H](C)CO)C(=O)c2cc(NC(=O)C3CCCCC3)ccc2O[C@H]1CN(C)Cc1ccncc1	-	0	-	-	-	-	-	-	-	-	-	-
Cc1ccccc1NC(=O)c1ccc2c(c1)N(C)CCS2	0	79.5	0	0	0	0	0	0	0	0	0	0
c1ccc(-c2cc3ccccc3[nH]2)cc1	0	54.3	0	0	0	0	0	0	0	0	0	0
Fc1ccc2cc(-c3ccsc3)ncc2c1	0	60	0	0	0	0	0	0	0	0	0	0
C[C@H](CO)N1C[C@H](C)[C@@H](CN(C)Cc2ccncc2)OCCCC[C@H](C)Oc2ccc(NC(=O)CCC(F)(F)F)cc2C1=O	-	0	-	-	-	-	-	-	-	-	-	-
Cc1cc(C(=O)N/N=C/c2ccc(-c3ccc([N+](=O)[O-])cc3Cl)o2)n[nH]1	-	0	-	0	0	0	-	-	-	-	-	-
CCOCCCn1c(SCC(=O)Nc2cccc(OC)c2)nc2ccccc2c1=O	0	0	0	0	0	0	-	-	-	-	-	-
COc1ccc(Cl)cc1C(=O)NCCN(C)C	0	-	0	0	0	0	-	-	-	-	-	-
O=C(CSc1nnc(-c2ccncc2)o1)Nc1ccccc1Cl	0	0	0	0	0	0	-	-	-	-	-	-
O=C(Nc1cccc(C(F)(F)F)c1)c1c(O)c2ccccc2[nH]c1=O	0	0	0	0	-	0	-	-	-	-	-	-
C[C@H](CO)N1C[C@H](C)[C@@H](CN(C)Cc2ccc(C(F)(F)F)cc2)Oc2ccc(NC(=O)C3CCCCC3)cc2CC1=O	-	0	-	-	-	-	-	-	-	-	-	-
SMILES	CDK5 p35 inh	esBAF inh	Dyrk1A ADPGlo	dFosB activator	SMARCA2 act	Rtt109 HAT inh	Ring1 derepress	Fgf4 repress	esBAF Bmi1 qPCR	A549 cytotox	HepG2 tox SP	HEK293 tox SP
CC(C)(C)Nc1nc(Cl)nc(Nc2ccccc2)n1	0	58.8	0	0	0	0	0	?	0	0	0	0
Cc1cc(C(=O)Cn2cnc3ccccc3c2=O)c(C)n1C1CC1	0	65	0	0	0	0	0	0	0	0	0	0
O=C(c1cc2c(s1)-c1ccccc1OC2)N1CCCC1	0	76.5	0	0	0	0	0	0	0	0	0	0
CC(C)CN1C(=O)c2ccc(NC(=O)c3cccs3)cc2C1=O	0	63.4	0	0	0	0	0	0	0	0	0	0
CCC(=O)N1C[C@H]2[C@@H](c3ccccc31)[C@H](CO)N2C(=O)Nc1ccccc1	-	0	-	-	-	-	-	-	-	-	-	-
Cc1nc(-c2ccccc2)nc2[nH]ccc(=O)c12	0	64	0	0	0	0	2.2	?	0	0	0	0
Cn1cc(Cl)c(C(=O)Nc2nc3ccc([N+](=O)[O-])cc3s2)n1	0	-	0	0	0	-	-	-	-	-	-	-
Cc1ccc(NC(=O)Nc2ccc(F)cc2)cc1Cl	0	68	0	0	0	0	0	0	0	0	0	0
C/C=C/c1cnc2c(c1)C(=O)N([C@@H](C)CO)C[C@@H](C)[C@H](CN(C)Cc1cccc(C(=O)O)c1)O2	-	0	-	-	-	-	-	-	-	-	-	-
COc1cccc(C(=O)c2cc3cc(Cl)ccc3[nH]2)c1	0	77.6	0	0	0	0	0	?	0	0	0	0
Cc1ccn2cc(C(=O)Nc3nnc(C)s3)nc2c1	0	55	0	0	0	0	0	0	0	0	0	0
COc1ccc2sc(-c3ccc(S(C)(=O)=O)cc3)c(C#CCO)c2c1	0	0	0	0	0	0	-	-	-	-	-	-
Cc1ccc(-c2nc(SCC(=O)c3c(N)n(C4CC4)c(=O)[nH]c3=O)n[nH]2)cc1	0	0	-	0	0	0	-	-	-	-	-	-
Clc1ccc2nc(-c3cccc(Br)c3)c(Cc3ccccc3)n2c1	-	?	-	-	0	-	-	-	-	-	-	-
CC1(C)C=Cc2cc(-c3coc4cc(O)cc(O)c4c3=O)cc(O)c2O1	0	68	0	0	0	0	0	0	0	0	0	0
C[C@H]1CN([C@@H](C)CO)C(=O)Cc2cc(NC(=O)C3CC3)ccc2O[C@H]1CN(C)Cc1ccc(C(=O)Nc2ccccc2N)cc1	-	0	-	-	-	-	-	-	-	-	-	-
